Compounds without any hit were thinned out: in the full panel of roughly 79,000, 15% have a hit. Activity calls are given as the source filed them. Cut-off read from the data, not from the text of the source: active = growth inhibition above about 70%; inactive = the rest.
Key:
[1] = NCI Yeast Anticancer Drug Screen. Data for the rad52 strain (AID 147);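 note: 0% = growth of vehicle-treated control cultures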; details: S. cerevisiae rad52 mutant growth inhibition, active compounds read high
How it was run: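 The repair-mutant yeast strain was incubated with compounds, then growth was read and inhibition derived relative to vehicle.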

[2] = NCI Yeast Anticancer Drug Screen. Data for the wt1 strain (AID 149);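 note: 0% = growth of vehicle-treated wt1 cultures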; details: S. cerevisiae wt1 strain (SPY 50644) growth inhibition, active compounds read high
How it was run: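 The wt1 strain was treated with compounds, and growth was compared with vehicle-treated cultures to give inhibition.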

[3] = NCI Yeast Anticancer Drug Screen. Data for the rad50EPP+ strain (AID 151);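 note: 0% = growth of vehicle-treated control cultures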; details: S. cerevisiae rad50 mutant strain, active compounds read high
How it was run: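 Vehicle-normalised growth inhibition; rad50EPP+ yeast strain, altered in DNA damage repair, compound-treated.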

[4] = NCI Yeast Anticancer Drug Screen. Data for the mgt1 strain (AID 153); details: S. cerevisiae mgt1 mutant growth inhibition, active compounds read high
How it was run: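 Vehicle-normalized growth inhibition is determined in mgt1 yeast, a strain selected for a defined alteration in DNA repair or cell cycle control.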

[5] = NCI Yeast Anticancer Drug Screen. Data for the rad50 strain (AID 155);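 note: 0% = growth of vehicle-only cultures of the same strain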; details: S. cerevisiae rad50 strain growth inhibition, active compounds read high
How it was run: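 Cells are treated with compound, grown, and their growth is then scored against vehicle-only cultures of the same repair-deficient yeast strain.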

[6] = NCI Yeast Anticancer Drug Screen. Data for the mec2-1 strain (AID 157); details: S. cerevisiae mec2-1 strain, active compounds read high
How it was run: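 Mutant yeast (mec2-1) grown with compound; growth inhibition relative to vehicle control reported.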

[7] = NCI Yeast Anticancer Drug Screen. Data for the rad14 strain (AID 159);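 note: 0% = growth of vehicle-treated control cultures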; details: S. cerevisiae rad14 strain growth inhibition, active compounds read high
How it was run: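 Readout: yeast growth inhibition, referenced to vehicle-only cultures. Strain bears a defined alteration in DNA damage repair.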

[8] = NCI Yeast Anticancer Drug Screen. Data for the sgs1 mgt1 strain (AID 161);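 note: 0% = growth of cultures given vehicle only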; details: S. cerevisiae sgs1 mgt1 strain, active compounds read high
How it was run: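 This yeast growth screen uses a strain with defined DNA-repair lesions; compound-treated growth is compared with vehicle-treated growth.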

[9] = NCI Yeast Anticancer Drug Screen. Data for the CLN2oe strain (AID 163);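 note: 0% = growth of vehicle-only control cultures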; details: S. cerevisiae CLN2oe strain, active compounds read high
How it was run: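 Compounds are applied to yeast harbouring a defined cell-cycle control change; reduced growth compared with vehicle-treated controls gives the value.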

[10] = NCI Yeast Anticancer Drug Screen. Data for the cln2 rad14 strain (AID 165);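 note: 0% = growth equal to vehicle treated cultures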; details: S. cerevisiae cln2 rad14 strain, active compounds read high
How it was run: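 Readout is yeast growth inhibition versus vehicle-treated controls, using a strain with cln2 and rad14 alterations exposed to compound.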

[11] = NCI Yeast Anticancer Drug Screen. Data for the bub3 strain (AID 167); details: S. cerevisiae bub3 mutant strain, active compounds read high
How it was run: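 Part of a panel of yeast mutants defective in DNA damage repair or cell cycle regulation. Each strain is grown with compound, and inhibition is calculated relative to solvent-treated cultures.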

[12] = NCI Yeast Anticancer Drug Screen. Data for the wt2 strain (AID 169);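 note: 0% = growth of vehicle-treated yeast cultures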; details: S. cerevisiae wt2 strain growth inhibition, active compounds read high
How it was run: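 Against vehicle-treated controls, the growth of yeast exposed to each compound was compared, and the inhibition was recorded.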

[13] = NCI Yeast Anticancer Drug Screen. Data for the mlh1 strain (AID 171);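 note: 0% = growth of vehicle-treated control cultures of the same strain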; details: S. cerevisiae mlh1 strain growth inhibition, active compounds read high
How it was run: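 Measured: yeast growth. Reference: vehicle-treated controls. Organism: strain with a defined alteration affecting DNA damage repair or cell cycle control, treated with compound.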

[14] = NCI Yeast Anticancer Drug Screen. Data for the sgs1 strain (AID 173);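 note: 0% = growth of vehicle-only control cultures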; details: S. cerevisiae sgs1 mutant, active compounds read high
How it was run: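 Each compound was added to cultures of the altered yeast strain. Growth was recorded, and inhibition was derived by comparison with vehicle controls.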

[15] = NCI Yeast Anticancer Drug Screen. Data for the mlh1 rad18 strain (AID 175); details: S. cerevisiae mlh1 rad18 strain growth inhibition, active compounds read high
How it was run: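 Genetically defined yeast (DNA repair-deficient) exposed to compounds; growth inhibition determined relative to vehicle.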

[16] = NCI Yeast Anticancer Drug Screen. Data for the rad18 strain (AID 177); details: S. cerevisiae rad18 mutant growth inhibition, active compounds read high
How it was run: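 Vehicle-treated cultures served as the baseline for scoring compound-induced growth inhibition in DNA-repair-mutant yeast.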

[17] = at 5.0 µM (retest, dose inferred, filed as 0.5)
[18] = at 50.0 µM (retest, dose inferred, filed as 5.0)

Measured: growth inhibition

CC[C@@]1(O)C[C@H](OC2CC(N(C)C)C(O)C(C)O2)c2c(O)c3c(c(O)c2[C@H]1OC1CC(N(C)C)C(O)C(C)O1)C(=O)c1cccc(O)c1C3=O (stereo partly specified)
inactive: [1]; at 1.2 µM 36% | [1]; at 3.7 µM 38% | [1]; at 11.0 µM 35% | [1]; at 33.0 µM 46% | [2]; at 1.2 µM -8% | [2]; at 3.7 µM 4% | [2]; at 11.0 µM 7% | [2]; at 33.0 µM 12% | [2]; at 100.0 µM 42% | [3]; at 1.2 µM 20% | [3]; at 3.7 µM 26% | [3]; at 11.0 µM 25% | [3]; at 33.0 µM 21% | [3]; at 100.0 µM 34% | [4]; at 1.2 µM 16% | [4]; at 3.7 µM 20% | [4]; at 11.0 µM 13% | [4]; at 33.0 µM 18% | [5]; at 1.2 µM 15% | [5]; at 3.7 µM 14% | [5]; [17] 16% | [5]; at 11.0 µM 11% | [5]; at 33.0 µM 27% | [5]; [18] 65% | [6]; at 1.2 µM 10% | [6]; at 3.7 µM -1% | [6]; [17] 10% | [6]; at 11.0 µM 3% | [6]; at 33.0 µM -4% | [6]; [18] 23% | [6]; at 100.0 µM 62% | [7]; at 1.2 µM 15% | [7]; at 3.7 µM 15% | [7]; at 11.0 µM 17% | [7]; at 33.0 µM 16% | [8]; [17] 5% | [9]; at 1.2 µM 3% | [9]; at 3.7 µM 6% | [9]; at 11.0 µM 1% | [9]; at 33.0 µM 10% | [10]; [17] 8% | [11]; at 1.2 µM 8% | [11]; at 3.7 µM 12% | [11]; [17] -9% | [11]; at 11.0 µM 6% | [11]; at 33.0 µM 10% | [12]; at 1.2 µM -21% | [12]; at 3.7 µM -24% | [12]; at 11.0 µM -44% | [12]; at 33.0 µM -4% | [13]; at 1.2 µM 20% | [13]; at 3.7 µM 20% | [13]; at 11.0 µM 16% | [13]; at 33.0 µM 10% | [14]; at 1.2 µM 14% | [14]; at 3.7 µM 9% | [14]; at 11.0 µM 11% | [14]; at 33.0 µM 18% | [15]; [17] 13% | [15]; [18] 63% | [16]; at 1.2 µM 6% | [16]; at 3.7 µM 12% | [16]; at 11.0 µM 5% | [16]; at 33.0 µM 30%
active: [1]; at 100.0 µM 92% | [4]; at 100.0 µM 87% | [5]; at 50.0 µM 83.1% | [5]; at 100.0 µM 90% | [6]; at 50.0 µM 85% | [7]; at 100.0 µM 83% | [8]; [18] 89% | [8]; at 50.0 µM 88.2% | [9]; at 100.0 µM 75% | [10]; [18] 71% | [10]; at 50.0 µM 75.8% | [11]; [18] 77% | [11]; at 50.0 µM 83.4% | [11]; at 100.0 µM 84% | [12]; at 100.0 µM 94% | [13]; at 100.0 µM 88% | [14]; at 100.0 µM 89% | [15]; at 50.0 µM 85% | [16]; at 100.0 µM 88%

O=C(/C=C(\c1ccccc1)N1CC1)c1ccccc1
inactive: [1]; at 1.2 µM -5% | [1]; at 3.7 µM -10% | [1]; at 11.0 µM -2% | [1]; at 33.0 µM 8% | [2]; at 1.2 µM -5% | [2]; at 3.7 µM -4% | [2]; at 11.0 µM -5% | [2]; at 33.0 µM 0% | [3]; at 1.2 µM 2% | [3]; at 3.7 µM 17% | [3]; at 11.0 µM 50% | [4]; at 1.2 µM -2% | [4]; at 3.7 µM -4% | [4]; at 11.0 µM -4% | [4]; at 33.0 µM 19% | [5]; at 1.2 µM -13% | [5]; at 3.7 µM -7% | [5]; [17] -140% | [5]; at 11.0 µM 8% | [5]; at 33.0 µM 33% | [5]; at 50.0 µM 62.5% | [6]; at 1.2 µM 2% | [6]; at 3.7 µM 1% | [6]; [17] -46% | [6]; at 11.0 µM 12% | [6]; at 33.0 µM -1% | [6]; [18] 28% | [6]; at 50.0 µM 59.8% | [7]; at 1.2 µM -4% | [7]; at 3.7 µM -1% | [7]; at 11.0 µM 3% | [7]; at 33.0 µM 40% | [8]; [17] -58% | [8]; [18] 47% | [8]; at 50.0 µM 17.2% | [9]; at 1.2 µM 4% | [9]; at 3.7 µM 1% | [9]; at 11.0 µM 0% | [9]; at 33.0 µM 0% | [10]; [17] -63% | [10]; [18] 12% | [10]; at 50.0 µM 0.55% | [11]; at 1.2 µM -7% | [11]; at 3.7 µM 0% | [11]; [17] -62% | [11]; at 11.0 µM 8% | [11]; at 33.0 µM 21% | [11]; [18] 54% | [11]; at 50.0 µM 63.9% | [12]; at 1.2 µM 0% | [12]; at 3.7 µM 0% | [12]; at 11.0 µM 1% | [12]; at 33.0 µM 3% | [13]; at 1.2 µM 7% | [13]; at 3.7 µM -3% | [13]; at 11.0 µM -5% | [13]; at 33.0 µM 6% | [14]; at 1.2 µM 1% | [14]; at 3.7 µM 2% | [14]; at 11.0 µM 3% | [14]; at 33.0 µM 31% | [15]; [17] -139% | [15]; at 50.0 µM 67.5% | [16]; at 1.2 µM -1% | [16]; at 3.7 µM 4% | [16]; at 11.0 µM 13% | [16]; at 33.0 µM 16%
active: [1]; at 100.0 µM 97% | [2]; at 100.0 µM 84% | [3]; at 33.0 µM 72% | [3]; at 100.0 µM 86% | [4]; at 100.0 µM 93% | [5]; [18] 86% | [5]; at 100.0 µM 98% | [6]; at 100.0 µM 97% | [7]; at 100.0 µM 99% | [9]; at 100.0 µM 84% | [11]; at 100.0 µM 93% | [12]; at 100.0 µM 93% | [13]; at 100.0 µM 98% | [14]; at 100.0 µM 97% | [15]; [18] 73% | [16]; at 100.0 µM 96%
